Assay [1] can be described thus: RPL19A-GFP modulators, yeast TOR pathway, confirmation, cell-based, S. cerevisiae, flow cytometry, cherry picks, mother/daughter gates (AID 2270;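 active = GFP response below 50% of the DMSO control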). As to conditions: S. cerevisiae RPL19A-GFP strain, 3 h, at 10 µM, stronger effect = lower value, 100 = same GFP as DMSO wells. (In general: Flow cytometry measures light scatter and fluorescence of single cells or particles in a stream.)

The nature of assay [2]: LAP4-GFP expression modulators in yeast, confirmation, cell-based, cherry picks, flow cytometry, mother/daughter gates (AID 2271;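 active = GFP response above 150% of the DMSO control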;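 also: ratio of sample to DMSO plate mean so 100% equals DMSO level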). As to conditions: S. cerevisiae LAP4-GFP strain, 3 h, at 10 µM, stronger effect = higher value, 100 means same as DMSO control.
The nature of assay [3]: modulators of MEP2-GFP levels in yeast, confirmation, S. cerevisiae, flow cytometry GFP, cherry picks (AID 2272;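 active = GFP response above 150% of the DMSO control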;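 also: ratio of well signal to plate DMSO mean so 100% equals DMSO level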). The following applies: S. cerevisiae MEP2-GFP strain, 3 h, at 10 µM, stronger effect = higher value.
Assay [4] is described as follows: AGP1-GFP expression modulators, hit retest, confirmation, cell-based, flow cytometry, S. cerevisiae, cherry picks (AID 2273).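 Also: median GFP channel fluorescence over the whole cell population gate.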 As to conditions: S. cerevisiae AGP1-GFP strain, 3 h, at 10 µM.
Assay [5] in a line: modulators of CIT2-GFP expression in yeast, confirmation, S. cerevisiae, GFP fusion, cherry picks, mother/daughter gates (AID 2274). The following applies: S. cerevisiae CIT2-GFP strain, flow cytometry, 3 h, at 10 µM, stronger effect = higher value.
The nature of assay [6]: compound autofluorescence in yeast s288c, dose response, artefact control for yeast TOR pathway GFP screen, s288c strain (AID 2757;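 active = fluorescence span over the dose series, or activity score, above about 33, limit read from the data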;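 also: thousands of bead-calibrated equivalent soluble fluorophore molecules from median cell fluorescence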). The following applies: S. cerevisiae s288c, 520 nm autofluorescence, flow cytometry, 3 h; at 33 µM; stronger effect = higher value; zero means same as solvent-only cells.
Setting [7] is: measured here: daughter cell gate.
Where [8] appears, read: measured here: mother cell gate.
[9] abbreviates: measured here: daughter cell gate response.
The mark [10] stands for this setting: measured here: mother cell gate response.

Some of the results follow. Calls of active or inactive are those of the source.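 The calls were made as follows, unless noted: active = GFP response above 150% of the DMSO level; inconclusive = fewer than 70 events counted for a yeast strain; inactive = the rest.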

For the compound `O=C(c1ccc(Cl)c([N+](=O)[O-])c1)N1CCN(c2ccccc2)CC1`, the GFP response vs DMSO is 99.4% (inactive) in assay [1], 101% in assay [1] (setting [7]), 96.7% in assay [1] (setting [8]) and 102% (inactive) in assay [3]. Moreover, the GFP response relative to DMSO is 116% (inactive) in assay [2], 114% in assay [2] (setting [9]) and 111% in assay [2] (setting [10]). The GFP response, % of DMSO in assay [4] was 97.8% (inactive); in assay [5] it was 95.5% (inactive); in assay [5] (setting [7]), 101%; in assay [5] (setting [8]), 92.6%. For the same compound, in assay [6], the fluorescence change (kMESF span) is 2.52 (inactive).

As to `Cc1cc(O)ccc1NC(=O)c1ccccc1`, the GFP response vs DMSO in assay [1] is 98.4% (inactive); in assay [1] (setting [7]) it was 98.4%; in assay [1] (setting [8]), 95.6%; in assay [3] it was 102% (inactive). The GFP response relative to DMSO in assay [2] is 96.7% (inactive); in assay [2] (setting [9]) it was 92.8%. Further, the GFP response, % of DMSO in assay [4] was 102% (inactive); in assay [5], 98.3% (inactive).

Consider `Cc1ccc(NC(=O)c2ccc(Cl)c(N3C(=O)C=CC3=O)c2)cc1`, for which the GFP response vs DMSO in assay [1] was 86.1% (inactive); in assay [1] (setting [8]), 69.8%; in assay [3] it was 129% (inactive). Besides, the GFP response relative to DMSO is 217% (active) in assay [2] and 186% in assay [2] (setting [10]). For the same compound, the GFP response, % of DMSO in assay [4] was 97.1% (inactive); in assay [5], 84.9% (inactive).

Turning to `Cc1c(/C=N/Nc2ccc(C(=O)O)cc2)c2ccccc2n1C`, the GFP response vs DMSO in assay [1] was 96.2% (inactive); in assay [1] (setting [7]), 91.3%; in assay [1] (setting [8]) it was 95.8%; in assay [3], 103% (inactive). For the same compound, the GFP response relative to DMSO in assay [2] was 105% (inactive). The GFP response, % of DMSO in assay [4] was 95.5% (inactive); in assay [5], 91.7% (inactive); in assay [5] (setting [7]), 81.6%; in assay [5] (setting [8]) it was 82.6%.

As to `O=C(Nc1nc(-c2ccccc2)cs1)c1cccnc1`, the GFP response vs DMSO in assay [1] is 101% (inactive); in assay [1] (setting [7]), 102%; in assay [1] (setting [8]) it was 101%; in assay [3], 98.3% (inactive). Moreover, in assay [2], the GFP response relative to DMSO is 103% (inactive). Also, the GFP response, % of DMSO in assay [4] was 91% (inactive); in assay [5], 98.3% (inactive).

Regarding `COc1ccccc1C1C2=C(CC(C)(C)CC2=O)N(CC(=O)O)C2=C1C(=O)CC(C)(C)C2`, the GFP response vs DMSO was 102% (inactive) in assay [1], 93% in assay [1] (setting [7]), 94% in assay [1] (setting [8]) and 133% (inactive) in assay [3]. Besides, the GFP response relative to DMSO in assay [2] was 105% (inactive). Moreover, the GFP response, % of DMSO in assay [4] is 98.9% (inactive); in assay [5], 117% (inactive); in assay [5] (setting [7]) it was 118%; in assay [5] (setting [8]), 107%.

With `COc1ccccc1-c1noc(-c2cccnc2)n1`, the GFP response vs DMSO is 95.3% (inactive) in assay [1], 93% in assay [1] (setting [7]), 95.4% in assay [1] (setting [8]) and 108% (inactive) in assay [3]. For the same compound, in assay [2], the GFP response relative to DMSO is 97.7% (inactive). The GFP response, % of DMSO is 96.6% (inactive) in assay [4], 95.8% (inactive) in assay [5], 88.7% in assay [5] (setting [7]) and 82.6% in assay [5] (setting [8]).

In the case of `Cc1ccc(C2CCN(C(=S)Nc3cccc(Cl)c3)C2)cc1` (centres undefined), the GFP response vs DMSO was 96.2% (inactive) in assay [1], 95.7% in assay [1] (setting [7]), 97.4% in assay [1] (setting [8]) and 97.5% (inactive) in assay [3]. For the same compound, the GFP response relative to DMSO in assay [2] was 119% (inactive). Moreover, the GFP response, % of DMSO in assay [4] is 93.2% (inactive); in assay [5], 92.1% (inactive); in assay [5] (setting [7]) it was 90.9%; in assay [5] (setting [8]), 95.6%.

Take `CCC1CCCCN1S(=O)(=O)c1ccc(C(=O)Nc2nnc(-c3ccccc3Cl)o2)cc1` (centres undefined): the GFP response vs DMSO in assay [1] was 97.6% (inactive); in assay [3] it was 102% (inactive). For the same compound, the GFP response relative to DMSO was 95.4% (inactive) in assay [2] and 89.6% in assay [2] (setting [9]). Further, the GFP response, % of DMSO is 101% (inactive) in assay [4] and 98.3% (inactive) in assay [5].

For `Nc1ccc(-c2c3ccc(=O)cc-3oc3cc(O)ccc23)cc1C(=O)O`, the GFP response vs DMSO in assay [1] was 103% (inactive); in assay [1] (setting [7]), 96.4%; in assay [1] (setting [8]), 104%; in assay [3], 248% (active). Further, the GFP response relative to DMSO in assay [2] is 150% (active). The GFP response, % of DMSO in assay [4] was 107% (inactive); in assay [5] it was 140% (inactive).

`Cc1ccc(N2C(=O)C3C4C=CC(CNC(=S)Nc5cccc(Cl)c5)(O4)C3C2=O)cc1` (centres undefined): the GFP response vs DMSO in assay [1] and in assay [3] was 101% (inactive) each time. In addition, the GFP response relative to DMSO in assay [2] is 97% (inactive); in assay [2] (setting [9]) it was 99.1%; in assay [2] (setting [10]), 97.3%. The GFP response, % of DMSO in assay [4] was 98.4% (inactive); in assay [5], 97.3% (inactive); in assay [5] (setting [7]), 99.2%; in assay [5] (setting [8]), 89.5%.

Consider `CC1=C/C(=N\OS(=O)(=O)c2ccccc2)C(C)=CC1=O`, for which the GFP response vs DMSO is 79.2% (inactive) in assay [1], 66.3% in assay [1] (setting [8]) and 118% (inactive) in assay [3]. In addition, the GFP response relative to DMSO in assay [2] was 262% (active); in assay [2] (setting [9]), 136%; in assay [2] (setting [10]), 243%. Further, the GFP response, % of DMSO in assay [4] is 108% (inactive); in assay [5], 98.8% (inactive); in assay [5] (setting [7]), 117%; in assay [5] (setting [8]) it was 88.2%.

Take `Cc1nn2c(N3CCCC3)cc(C(C)C)nc2c1-c1ccccc1`: the results for the GFP response vs DMSO in assay [1], in assay [1] (setting [7]) and in assay [3] were 100% (inactive), 92.4% and 101% (inactive), respectively. In addition, the GFP response relative to DMSO in assay [2] is 102% (inactive); in assay [2] (setting [9]), 97.5%; in assay [2] (setting [10]), 103%. Moreover, the GFP response, % of DMSO in assay [4] is 97.8% (inactive); in assay [5], 97.3% (inactive); in assay [5] (setting [7]) it was 97.4%; in assay [5] (setting [8]), 95.6%.

`Cc1cccc(CS(=O)(=O)c2ncc(Cl)c(C(=O)Nc3nnc(C(C)C)s3)n2)c1`: the results for the GFP response vs DMSO in assay [1] and in assay [3] were 96.7% (inactive) and 99.3% (inactive), respectively. For the same compound, the GFP response relative to DMSO in assay [2] was 106% (inactive); in assay [2] (setting [9]), 108%; in assay [2] (setting [10]), 105%. Further, the GFP response, % of DMSO in assay [4] was 102% (inactive); in assay [5] it was 103% (inactive); in assay [5] (setting [7]), 99.3%; in assay [5] (setting [8]) it was 104%.

For the compound `N#C/C(=C/c1ccc(N2CCOCC2)o1)c1ccc(Cl)cc1`, the GFP response vs DMSO in assay [1] is 96.8% (inactive); in assay [1] (setting [7]), 93.4%; in assay [1] (setting [8]), 91.5%; in assay [3], 104% (inactive). The GFP response relative to DMSO in assay [2] was 109% (inactive). For the same compound, the GFP response, % of DMSO in assay [4] is 95.8% (inactive); in assay [5], 104% (inactive); in assay [5] (setting [7]), 108%; in assay [5] (setting [8]), 96.8%.

`COc1cccc(/C(C)=N/NC(=O)c2ccc(N(C)C)cc2)c1`: the GFP response vs DMSO in assay [1] was 99.7% (inactive); in assay [1] (setting [7]) it was 96.5%; in assay [1] (setting [8]) it was 99.7%; in assay [3] it was 99.5% (inactive). In assay [2], the GFP response relative to DMSO is 93% (inactive). In addition, the GFP response, % of DMSO was 98.9% (inactive) in assay [4], 102% (inactive) in assay [5], 102% in assay [5] (setting [7]) and 89.8% in assay [5] (setting [8]).

The values above are taken from PubChem BioAssay.
